Screening results (PubChem BioAssay)
In the library only some 2.7% were active in any assay of this set; here they are far more common.
CF NFkB inh – inhibitors of PAF-induced NF-kB signaling, primary screen, cell-based, GFP fluorescence, uHTS | KKLEB NF-kB-GFP reporter, GFP fluorescence overnight | inhibition, % at 5 µM | 360,000 compounds, 0.86% hits | AID 588850, 2011;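 active means at least 50% inhibition at 5 µM, scaled per plate between neutral and stimulator controls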;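 further: PAF is a Pseudomonas aeruginosa culture filtrate used as stimulus; plate controls were PAF-stimulated DMSO wells for no effect and unstimulated DMSO wells for full effect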
Shn3 inh set2 – reduction of Shn3 3'UTR firefly luciferase signal, primary screen, Schnurri-3 inhibitor project, cell-based, Clone20 osteoblasts, set 2; Clone20 osteoblast Shn3 3'UTR firefly luciferase, 24 h; 360,000 compounds, 0.52% hits; AID 588674, 2011; inhibition, % at 12.5 µM;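 active means mean inhibition of at least 75% with every replicate also reaching 75%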;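 further: 0% = median of neutral control wells and 100% = pilot-screen positive control compound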
KKLEB tox – cytotoxicity in KKLEB CF airway cells, primary screen, cytotoxicity control for CF NF-kB inhibitor project, cell-based, uHTS, fluorescence assay plates. KKLEB CF airway cells viability, ATPlite luminescence, overnight; hits give low values; cells stimulated with P. aeruginosa culture filtrate. activity change (cytotoxicity), % at 5 µM. 360,000 compounds, 0.36% hits;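 active means corrected activity change at or below -50% at 5 µM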
HIF-2a inh – HIF-2a reporter inhibitors, primary screen, luminescence, 786-0 RCC cells; 786-0 RCC cells HIF-2a reporter, luciferase luminescence, overnight; inhibition, % at 18.8 µM; 360,000 compounds, 0.72% hits; AID 624352, 2012;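 active means inhibition of the luminescence signal of 40% or more relative to plate controls, in a single-dose primary screen at 18.75 µM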
Peg3 prom inh – Peg3 promoter-driven luciferase inhibitors, primary screen, cell-based, HeLa, luciferase luminescence. 360,000 compounds, 1.7% hits. HeLa PEG-Prom luciferase reporter, overnight. inhibition, % at 20 µM;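 active means inhibition of at least 50% at 20 µM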
TRPM1 prom inh – inhibitors of MITF-dependent TRPM1 promoter reporter, primary screen, cell-based, SK-MEL-5, single point, luciferase | SK-MEL-5 TRPM1 promoter luciferase, 24 h | inhibition, % at 12.5 µM | 330,000 compounds, 0.83% hits | AID 488899, 2010;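 active means mean inhibition across replicates of 60% or more, whatever share of single replicates reaches that level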
Mdm2 MdmX conf – retested Mdm2-MdmX interaction blockers, confirmation, cell-based, luminescence, single concentration, set 2; 740 compounds, 99% hits; AID 504601, 2011; SaOS-2 split-luciferase Mdm2/MdmX complementation; inhibition, % at 8 µM; shares compounds with HIF-2a inh;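 active means mean inhibition of the luminescence signal across two replicates at or above 26 percent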
HIF-2a inh conf – HIF-2a reporter inhibitor retest, confirmation, luminescence, 786-0 RCC cells. shares compounds with HIF-2a inh. AID 651580, 2012. inhibition, % at 18.8 µM. 1,800 compounds, 56% hits. HIF-2a luciferase reporter luminescence, overnight;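 active means mean inhibition across four replicates of at least 40 percent at the single tested concentration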
HIF-1a counter – HIF-1a luciferase reporter signal reduction – MiaPaCa-2 cells, single concentration, counter-screen for HIF-2a inhibitor project, confirmation; shares compounds with HIF-2a inh; MiaPaCa-2 HIF-1a luciferase reporter, desferoxamine, overnight; inhibition, % at 18.8 µM; 1,800 compounds, 72% hits; AID 651589, 2012;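 active means mean inhibition of the reporter signal across four replicates at the single tested dose of 50% or more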
The depositor's hits bear a star.

Results for CS(=O)(=O)N(CC(=O)Nc1ccc(S(=O)(=O)N2CCOCC2)cc1)c1cccc(F)c1 ?
CF NFkB inh: -24.9; Shn3 inh set2: -11.4; KKLEB tox: 31.4; HIF-2a inh: 22.0; Peg3 prom inh: -5.8; TRPM1 prom inh: 0.6

Results for Cc1cc(C(=O)COC(=O)c2ccc[nH]c2=O)c(C)n1-c1ccc(F)cc1 ?
CF NFkB inh: -2.7; Shn3 inh set2: -22.3; KKLEB tox: -9.1; HIF-2a inh: 20.5; Peg3 prom inh: 3.2; TRPM1 prom inh: -34.0

Results for CCCn1c(=N)n(CC(=O)c2ccc(OCC(=O)OC)cc2)c2ccccc21 ?
CF NFkB inh: -4.1; Shn3 inh set2: 2.4; KKLEB tox: -14.9; HIF-2a inh: 46.7*; Peg3 prom inh: 6.1; TRPM1 prom inh: 8.2; HIF-2a inh conf: 2.6; HIF-1a counter: 4.1

Results for CCc1ccc(-c2nc(CSCC(=O)NCCCN3CCCC3=O)c(C)o2)cc1 ?
CF NFkB inh: 0.2; Shn3 inh set2: 14.6; KKLEB tox: -11.1; HIF-2a inh: 44.9*; Peg3 prom inh: 13.5; TRPM1 prom inh: 7.3; HIF-2a inh conf: -4.8; HIF-1a counter: 16.3

How did CC(/C=C\c1ccccc1)=C/C(=O)O do in these assays?
CF NFkB inh: 7.1; Shn3 inh set2: -9.9; KKLEB tox: 0.9; HIF-2a inh: 7.0; Peg3 prom inh: 7.9; TRPM1 prom inh: 2.8

How did Cc1cc(Cc2ccc([N+](=O)[O-])cc2)c(C)cn1 do in these assays?
CF NFkB inh: 7.9; Shn3 inh set2: -20.3; KKLEB tox: 1.0; HIF-2a inh: 0.8; Peg3 prom inh: 7.8; TRPM1 prom inh: -3.7

How did CN(C)CCNC(=O)c1cccc(-c2cnc3c(NC=O)cc(-c4cc(F)c(F)c(F)c4)cn23)c1 do in these assays?
CF NFkB inh: 20.6; Shn3 inh set2: 6.2; KKLEB tox: -16.9; HIF-2a inh: 87.7*; Peg3 prom inh: 26.2; HIF-2a inh conf: 8.1; HIF-1a counter: 106.7*

What do the screens show for `CC(=O)Nc1nc(-c2ccc3c(c2)CC(C)N3C(=O)C2CC2)c(C)s1` (centres undefined)?
CF NFkB inh: -36.2; Shn3 inh set2: -108.3; KKLEB tox: 12.0; HIF-2a inh: -119.4; Peg3 prom inh: -38.2; TRPM1 prom inh: -6.9; Mdm2 MdmX conf: 98.7*

How did CS(=O)(=O)N1N=C(c2cccs2)CC1c1ccccc1O (centres undefined) do in these assays?
CF NFkB inh: 2.5; Shn3 inh set2: 10.1; KKLEB tox: -0.8; HIF-2a inh: 15.6; Peg3 prom inh: 7.1; TRPM1 prom inh: -1.3

Results for CC(C)(C)c1ccc(C(=O)Nc2ccc(CC(=O)O)cc2)o1 ?
CF NFkB inh: 11.4; Shn3 inh set2: 68.6; KKLEB tox: -1.9; HIF-2a inh: 82.7*; Peg3 prom inh: 41.0; TRPM1 prom inh: 73.3*; HIF-2a inh conf: 95.9*; HIF-1a counter: 78.8*

What do the screens show for `COc1ccc(/C=N/Nc2ccc(C(=O)O)cc2)c(OC)c1OC`?
CF NFkB inh: -0.3; Shn3 inh set2: -37.0; KKLEB tox: -3.9; HIF-2a inh: -158.6; Peg3 prom inh: -157.6; TRPM1 prom inh: -108.2

What do the screens show for `NC(c1csc(Nc2nncc3ccccc23)n1)C1CCCCC1` (centres undefined)?
CF NFkB inh: 7.6; Shn3 inh set2: 12.5; KKLEB tox: -21.2; HIF-2a inh: 68.3*; Peg3 prom inh: 113.0*; HIF-2a inh conf: -6.1; HIF-1a counter: 106.5*

How did Cc1ccc(NCCCn2cnc(C(=O)Nc3ccc(C)c(C)c3)n2)cc1C do in these assays?
CF NFkB inh: -0.8; Shn3 inh set2: 6.4; KKLEB tox: 14.2; HIF-2a inh: -24.0; Peg3 prom inh: -5.2; TRPM1 prom inh: 5.4

How did COc1ccc(Cn2c(SCc3ccc(C)cc3)nc3cc(OC)c(OC)cc3c2=N)cc1Cl do in these assays?
CF NFkB inh: 95.7*; Shn3 inh set2: 26.5; KKLEB tox: -93.9*; HIF-2a inh: 91.4*; Peg3 prom inh: 98.6*; TRPM1 prom inh: 105.2*; Mdm2 MdmX conf: 102.7*; HIF-2a inh conf: 60.3*; HIF-1a counter: 104.8*

How did Cc1ccc(Sc2c([N+](=O)[O-])c(=O)n(C)c3ccccc23)cc1 do in these assays?
CF NFkB inh: 2.1; Shn3 inh set2: 72.4; KKLEB tox: -2.2; HIF-2a inh: 51.5*; Peg3 prom inh: 44.6; TRPM1 prom inh: 20.7; HIF-2a inh conf: 5.9; HIF-1a counter: 86.7*

What do the screens show for `Cc1ccc(N(CC(=O)NCc2ccco2)C(=O)CCC(=O)Nc2nccs2)c(C)c1`?
CF NFkB inh: 10.5; Shn3 inh set2: -30.9; KKLEB tox: -6.2; HIF-2a inh: -10.1; Peg3 prom inh: -236.0; TRPM1 prom inh: 1.2

What do the screens show for `O=C(CCCc1nc(-c2ccccc2Cl)no1)NC1CCCC1`?
CF NFkB inh: 3.7; Shn3 inh set2: 73.1; KKLEB tox: -9.2; HIF-2a inh: 87.7*; Peg3 prom inh: 38.7; TRPM1 prom inh: 76.4*; HIF-2a inh conf: 96.3*; HIF-1a counter: 64.4*

How did Cc1[nH]nc2c1C(c1cc(Br)cs1)C(C#N)=C(N)O2 (centres undefined) do in these assays?
CF NFkB inh: 59.7*; Shn3 inh set2: -12.4; KKLEB tox: -14.5; HIF-2a inh: 42.8*; Peg3 prom inh: 20.5; TRPM1 prom inh: 32.9; HIF-2a inh conf: 40.4*; HIF-1a counter: 91.9*

How did Cc1[nH]n(-c2ccccc2)c(=O)c1N=Nc1c(O)cc(S(=O)(=O)N(C)C)c2ccccc12 do in these assays?
CF NFkB inh: 5.2; Shn3 inh set2: 80.3; KKLEB tox: -7.6; HIF-2a inh: -12.8; Peg3 prom inh: 61.7*; TRPM1 prom inh: 57.8; Mdm2 MdmX conf: 89.5*

How did COc1cccc(/C(C)=N/N=C(\C)c2cccc(OC)c2)c1 do in these assays?
CF NFkB inh: 1.3; Shn3 inh set2: -108.1; KKLEB tox: 2.3; HIF-2a inh: -264.4; Peg3 prom inh: -319.7; TRPM1 prom inh: -97.3
